Assays:
Assay in all cases: PBM binding z-score (relative to random genomic background probes); higher = stronger binding; sequences stand for … in GC…GCGATTGACAGCGTAGAATGAAGG
[1] = tested on: FXR:RXRa (NR concentration 270 nM, RXRa partner concentration 90 nM)
How it was run: (§1)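 Binding z-scores were set against random background probes. The data came from custom Agilent 4×180K protein-binding microarrays carrying double-stranded probes with 34-nt variable regions, incubated 1 h with ligand-free nuclear receptor dimers. Partner-specific antibodies detected binding, and scanned fluorescence was regression-normalized.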

[2] = tested on: LXRa:RXRa (NR concentration 270 nM, RXRa partner concentration 90 nM)
How it was run: as §1

[3] = tested on: LXRa homodimer (NR concentration 270 nM)
How it was run: as §1

[4] = tested on: LXRb:RXRa (NR concentration 270 nM, RXRa partner concentration 90 nM)
How it was run: as §1

[5] = tested on: LXRb homodimer (NR concentration 270 nM)
How it was run: as §1

[6] = tested on: PPARa:RXRa (NR concentration 270 nM, RXRa partner concentration 90 nM)
How it was run: as §1

[7] = tested on: PPARg:RXRa (NR concentration 180 nM, RXRa partner concentration 90 nM)
How it was run: as §1

[8] = tested on: PPARg:RXRa 270nM:90nM, anti-RXR (NR concentration 270 nM, RXRa partner concentration 90 nM)
How it was run: as §1

[9] = tested on: PPARg:RXRa 30nM:10nM, anti-RXR (NR concentration 30 nM, RXRa partner concentration 10 nM)
How it was run: as §1

[10] = tested on: PPARg:RXRa 90nM:30nM, anti-RXR (NR concentration 90 nM, RXRa partner concentration 30 nM)
How it was run: as §1

[11] = tested on: PPARg:RXRa DBDmut IVT, anti-RXR (DBD mutation: RXRa K156A/R161A, NR concentration 270 nM, RXRa partner concentration 90 nM)
How it was run: as §1

[12] = tested on: PPARg:RXRa IVT, anti-PPARg (NR concentration 270 nM, RXRa partner concentration 90 nM)
How it was run: as §1

[13] = tested on: PPARg DBDmut:RXRa IVT, anti-PPARg (DBD mutation: PPARg1 K132A/R137A, NR concentration 270 nM, RXRa partner concentration 90 nM)
How it was run: as §1

[14] = tested on: PPARg DBDmut IVT, anti-PPARg (DBD mutation: PPARg1 K132A/R137A, NR concentration 270 nM)
How it was run: as §1

[15] = tested on: PPARg homodimer (NR concentration 180 nM)
How it was run: as §1

[16] = tested on: PXR:RXRa (NR concentration 270 nM, RXRa partner concentration 90 nM)
How it was run: as §1

[17] = tested on: PXR homodimer (NR concentration 270 nM)
How it was run: as §1

[18] = tested on: RARa:RXR (NR concentration 270 nM, RXRa partner concentration 90 nM)
How it was run: as §1

[19] = tested on: RARa homodimer (NR concentration 270 nM)
How it was run: as §1

[20] = tested on: RARb:RXRa (NR concentration 270 nM, RXRa partner concentration 90 nM)
How it was run: as §1

| Sequence | PBM binding z-score [1] | PBM binding z-score [2] | PBM binding z-score [3] | PBM binding z-score [4] | PBM binding z-score [5] | PBM binding z-score [6] | PBM binding z-score [7] | PBM binding z-score [8] | PBM binding z-score [9] | PBM binding z-score [10] | PBM binding z-score [11] | PBM binding z-score [12] | PBM binding z-score [13] | PBM binding z-score [14] | PBM binding z-score [15] | PBM binding z-score [16] | PBM binding z-score [17] | PBM binding z-score [18] | PBM binding z-score [19] | PBM binding z-score [20] |
| --- | --- | --- | --- | --- | --- | --- | --- | --- | --- | --- | --- | --- | --- | --- | --- | --- | --- | --- | --- | --- |
| CCTTACGGGTTAAGGTTATAGCACGGGTGGTACG | 1.55 | 1.38 | -0.0602 | 1.09 | -0.11 | 2.09 | 1.12 | 1.61 | 0.309 | 1.09 | 0.0868 | 0.867 | -0.169 | -0.202 | 0.702 | 1.16 | 0.325 | 1.85 | 0.517 | 1.8 |
| ATATGTAGGTTAGCTGGGGTTATTCAGACTAGGC | 1.74 | 3.29 | 0.848 | 2.56 | 1.44 | 3.94 | 4.22 | 3.82 | 1.45 | 2.9 | 6.78 | 6.18 | 3.12 | 2.79 | 1.88 | 4.02 | 0.969 | 3.11 | 1.26 | 1.38 |
| TAGCCTAGGTCATGCGGACCAGTATAGTGTCGGC | 3.93 | 3 | 0.318 | 1.59 | -0.198 | 3.33 | 1.99 | 2.5 | 0.202 | 1.38 | 1.69 | 2.81 | -0.0719 | -0.526 | 0.843 | 1.31 | -0.745 | 2.2 | -0.507 | 3.65 |
| CTCGAAAGGTCGGTTGAGGTGAGCATACGGATAA | 2.86 | 1.78 | -0.014 | 1.37 | -0.173 | 2.74 | 0.697 | 1.33 | 0.406 | 0.609 | -0.122 | 1.01 | -0.332 | -0.0105 | 0.799 | 2.9 | -0.0982 | 2.5 | 0.0392 | 3.09 |
| TCTATTAGTTGAAGGGGAACCGACGAGTCCGTTT | 1.21 | 1.19 | 0.437 | 1.19 | 0.829 | 1.23 | 0.0273 | 2.51 | 4.36 | 3.48 | 3 | 0.249 | 1.26 | 0.473 | 1.97 | 1.04 | 1.09 | 0.424 | 1.8 | 0.752 |
| CCTACTGGGCCAAAAAGGTCATTCATGCCGATAA | 3.81 | 4.85 | 4.27 | 4.54 | 0.914 | 4.85 | 3.37 | 4.13 | 1.87 | 3.58 | 3.69 | 3.97 | -0.431 | 0.123 | 4.57 | 5.41 | 4.84 | 5.86 | 2.12 | 4.22 |
| GCAGACAGGTGAATCGCAGGTAACTCAGGGTGGC | -0.281 | -0.0182 | -0.726 | -0.203 | -1.12 | 0.748 | 0.386 | -0.0895 | -0.47 | -0.296 | 0.726 | 0.657 | -0.695 | -0.904 | -0.727 | -0.313 | -0.959 | 0.0382 | -0.689 | 0.443 |
| CAAACTAGGTCAAGAGGTCAAAGACCGCTTCCCG | 7 | 6.25 | 5.13 | 5.46 | 1.47 | 6.65 | 10.1 | 8.53 | 7.38 | 8.62 | 8.33 | 8.34 | 1.4 | 0.266 | 5.54 | 5.94 | 1.78 | 7.58 | 1.89 | 5.61 |
| CAAACTAGGTCACCGGAAGGTCACAGTCCGCATG | 6.17 | 5.52 | 4.03 | 4.77 | 1.26 | 5.9 | 9.97 | 7.71 | 6.06 | 7.55 | 8.58 | 9.08 | 2.66 | 1.61 | 8.88 | 5.64 | 1.29 | 7.62 | 3.12 | 5.42 |
| GCTCGGAGGACAAGATCAGAGCTTTGTCCGTAGA | -0.699 | -0.742 | -0.685 | -0.96 | -0.96 | -0.552 | -0.773 | -0.906 | -1.18 | -1.04 | -0.785 | -0.327 | -1.13 | -1.46 | -1.73 | -0.776 | -0.689 | -0.823 | -1.48 | 0.581 |
| ATCGAAAGGTCGACGAGGTTAGTATACACCGTTT | 4.41 | 3.75 | 0.309 | 3.11 | 0.782 | 4.33 | 2.6 | 3.04 | 0.863 | 2.24 | 0.568 | 1.88 | 1.2 | 0.625 | 1.24 | 4.03 | 2.16 | 3.97 | 0.691 | 3.86 |
| CATCAAAGTTCAAGGTAACGTAACAGAAAGCAGC | 6.68 | 5.7 | 3.88 | 3.79 | 2.13 | 4.66 | 3.59 | 4 | 1.71 | 2.82 | 0.753 | 1.84 | 1.29 | 1.96 | 2.92 | 4.19 | 2.76 | 3.44 | 2.21 | 5.31 |
| ATACCAAGGTGATCGTGAGGGCGTTGATACTAAC | 0.788 | 0.233 | -0.00704 | 0.447 | -0.219 | 0.489 | 0.369 | -0.183 | -0.112 | -0.238 | 0.642 | 0.871 | 0.129 | 1.25 | 0.383 | 1.29 | 0.775 | 0.85 | 0.505 | 0.796 |
| AGAATGAGGTTATACATAGATCAGGGAAGAAAGT | 1.88 | 2.05 | 0.223 | 1.56 | 0.151 | 3.07 | 2.28 | 1.87 | 0.974 | 1.4 | 2.35 | 1.91 | 1.44 | 1.27 | 1.21 | 1.43 | 0.76 | 1.9 | 0.765 | 1.6 |
| TCTTGTAGATCAACAGGAGGTTAAGAATGATCGA | 0.541 | 0.729 | 0.072 | 0.703 | -0.4 | 1.41 | 0.296 | 1.52 | 2.59 | 2.06 | 1.72 | 0.852 | 0.795 | 0.577 | 0.581 | 0.825 | 0.00794 | 0.975 | 0.614 | 0.678 |
| CCTACTGGGCCAAGGTCACTGATCAGTCAAAGCA | 3.03 | 2.64 | 0.281 | 2.79 | -0.518 | 4.1 | 4.17 | 4.62 | 2.22 | 3.93 | 4.22 | 4.98 | -0.183 | -0.598 | 2.26 | 3.02 | 0.241 | 3.49 | 0.0362 | 3.73 |
| TCTTGTAGATCAGCAGGTTAACAAAGCTGGCCAA | 0.321 | 0.368 | -0.313 | 0.507 | -0.6 | 1.21 | 0.102 | 1.77 | 2.61 | 2.21 | 1.62 | 0.747 | -0.763 | -0.365 | 0.0617 | 0.171 | -0.584 | 0.489 | -0.289 | 0.359 |
| CGAACTAGGTCTAGGACAGTGAATCTCCGCACGC | -0.409 | -0.606 | -0.429 | -1.12 | -0.723 | -0.176 | 0.461 | -0.367 | -0.539 | -0.377 | 2.28 | 1.58 | -0.66 | -0.934 | -0.583 | -0.626 | -0.327 | -0.766 | -0.883 | -0.221 |

Source: the supplement of paper PMC6555819
